In PubChem BioAssay (NCI):
About 83,000 compounds went through this panel and 20% of them were active in at least one assay; those are over-represented in the sample as a whole.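 Note: values are percent growth. 100 is the growth of untreated cells, values between 100 and 0 indicate rising inhibition; between -100 and 0 indicates cell death.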 Activity calls are given as the source filed them. Rule for the calls: active = growth percent below 10; inactive = the rest.

What was measured:
Experiment in all cases: NCI-60 one-dose screen, 48 h (100 = growth as untreated, 0 = no growth, -100 = all killed)
Settings in all cases: 10 µM unless noted
SK-MEL-2 melanoma = test system: SK-MEL-2 melanoma
EKVX NSCLC = test system: EKVX NSCLC
SN12C renal = test system: SN12C renal
UO-31 renal = test system: UO-31 renal
TK-10 renal = test system: TK-10 renal
ACHN renal = test system: ACHN renal
CAKI-1 renal = test system: CAKI-1 renal
A498 renal = test system: A498 renal
CCRF-CEM leukemia = test system: CCRF-CEM leukemia
MOLT-4 leukemia = test system: MOLT-4 leukemia
SR leukemia = test system: SR leukemia
RPMI-8226 leukemia = test system: RPMI-8226 leukemia
OVCAR-8 ovarian = test system: OVCAR-8 ovarian
OVCAR-5 ovarian = test system: OVCAR-5 ovarian
OVCAR-4 ovarian = test system: OVCAR-4 ovarian
SK-OV-3 ovarian = test system: SK-OV-3 ovarian
IGROV1 ovarian = test system: IGROV1 ovarian
OVCAR-3 ovarian = test system: OVCAR-3 ovarian
HS 578T breast = test system: HS 578T breast
NCI/ADR-RES ovarian = test system: NCI/ADR-RES ovarian

Measured: growth

Oc1ccc2ccccc2c1N=Nc1nccs1
active: EKVX NSCLC -9.54% | TK-10 renal -14% | CAKI-1 renal -31.1% | CCRF-CEM leukemia -7.19% | MOLT-4 leukemia -4.26% | SR leukemia -10% | RPMI-8226 leukemia 2.25% | OVCAR-3 ovarian 1.47% | NCI/ADR-RES ovarian -22.6%
inactive: SK-MEL-2 melanoma 153% | SN12C renal 34.4% | UO-31 renal 59.3% | ACHN renal 10.3% | A498 renal 136% | OVCAR-8 ovarian 14.9% | OVCAR-5 ovarian 45.3% | OVCAR-4 ovarian 16.2% | SK-OV-3 ovarian 51.6% | IGROV1 ovarian 184% | HS 578T breast 213%

CCCCOS(=O)(=O)c1ccccc1
inactive: SK-MEL-2 melanoma 99.9% | EKVX NSCLC 108% | SN12C renal 100% | UO-31 renal 99.8% | TK-10 renal 106% | ACHN renal 103% | CAKI-1 renal 93.2% | A498 renal 128% | CCRF-CEM leukemia 110% | MOLT-4 leukemia 166% | SR leukemia 126% | RPMI-8226 leukemia 126% | OVCAR-8 ovarian 120% | OVCAR-5 ovarian 95.8% | OVCAR-4 ovarian 104% | SK-OV-3 ovarian 113% | IGROV1 ovarian 131% | OVCAR-3 ovarian 112% | HS 578T breast 107% | NCI/ADR-RES ovarian 107%

CCOc1ccc(C(CN2CCOCC2)C(C)=O)cc1OC (stereo not given)
active: CAKI-1 renal -89.9%
inactive: SK-MEL-2 melanoma 111% | EKVX NSCLC 96.2% | SN12C renal 86.6% | UO-31 renal 75.4% | TK-10 renal 49.8% | ACHN renal 79.6% | A498 renal 92.2% | CCRF-CEM leukemia 52.7% | MOLT-4 leukemia 87.2% | SR leukemia 65.2% | RPMI-8226 leukemia 62.3% | OVCAR-8 ovarian 96.3% | OVCAR-5 ovarian 99.1% | OVCAR-4 ovarian 98.2% | SK-OV-3 ovarian 99.4% | IGROV1 ovarian 113% | OVCAR-3 ovarian 88.3% | HS 578T breast 97.7% | NCI/ADR-RES ovarian 107%

CCCCCCCCCCCC[n+]1ccc2ccccc2c1
inactive: ACHN renal 13% | CAKI-1 renal 40.9% | A498 renal 77.6% | HS 578T breast 15.1% | NCI/ADR-RES ovarian 54.2%
active: SK-MEL-2 melanoma -24.7% | EKVX NSCLC -4.82% | SN12C renal -18.4% | UO-31 renal -23.8% | TK-10 renal -46.7% | CCRF-CEM leukemia 3.12% | MOLT-4 leukemia -25.9% | SR leukemia -29.7% | RPMI-8226 leukemia -53.7% | OVCAR-8 ovarian -37% | OVCAR-5 ovarian 7.35% | OVCAR-4 ovarian -17.2% | SK-OV-3 ovarian -26.2% | IGROV1 ovarian -51.9% | OVCAR-3 ovarian -70.3%

Cc1cc(C)c([I+]c2c(C)cc(C)cc2C)c(C)c1
active: SK-MEL-2 melanoma -44.1% | EKVX NSCLC 4.01% | SN12C renal -66.2% | UO-31 renal -20.4% | ACHN renal -16.1% | CCRF-CEM leukemia -29.5% | MOLT-4 leukemia -41.1% | SR leukemia -49.1% | RPMI-8226 leukemia -8.17% | OVCAR-8 ovarian -60.3% | OVCAR-5 ovarian -7.26% | OVCAR-4 ovarian -44.8% | SK-OV-3 ovarian -26.4% | IGROV1 ovarian -47.6% | OVCAR-3 ovarian -44.9%
inactive: TK-10 renal 12.7% | CAKI-1 renal 29.2% | A498 renal 45% | HS 578T breast 20.5% | NCI/ADR-RES ovarian 78%

CCOc1ccc(Nc2nc3c(s2)C(=O)c2ccccc2C3=O)cc1
inactive: SK-MEL-2 melanoma 101% | EKVX NSCLC 96.4% | SN12C renal 51.3% | UO-31 renal 72.9% | TK-10 renal 127% | ACHN renal 75.1% | CAKI-1 renal 74.2% | A498 renal 76.7% | CCRF-CEM leukemia 51.4% | MOLT-4 leukemia 48.5% | SR leukemia 46.6% | RPMI-8226 leukemia 51% | OVCAR-8 ovarian 68.4% | OVCAR-5 ovarian 112% | OVCAR-4 ovarian 65.5% | SK-OV-3 ovarian 103% | IGROV1 ovarian 82.2% | OVCAR-3 ovarian 53.9% | HS 578T breast 96.8% | NCI/ADR-RES ovarian 75.2%

CCCc1cc(=O)oc2c3c(c4c(c12)OC(C)(C)CC4)OC(C)[C@H](C)[C@@H]3O (stereo not given in full)
inactive: SK-MEL-2 melanoma 13.6% | EKVX NSCLC 90% | SN12C renal 81% | UO-31 renal 34.9% | TK-10 renal 139% | ACHN renal 66.1% | CAKI-1 renal 104% | A498 renal 63% | CCRF-CEM leukemia 84.8% | MOLT-4 leukemia 54.9% | SR leukemia 45.8% | RPMI-8226 leukemia 10.5% | OVCAR-8 ovarian 81.7% | OVCAR-5 ovarian 86% | OVCAR-4 ovarian 83.9% | SK-OV-3 ovarian 95.3% | IGROV1 ovarian 12.7% | OVCAR-3 ovarian 112% | HS 578T breast 74.7% | NCI/ADR-RES ovarian 81.7%
